According to PubChem BioAssay AID504467 (National Center for Advancing Translational Sciences (NCATS), 2011):
Hit rate of the full screen: of about 330,000 compounds, about 7,700 (2.3%) were called active. Another 26% or so got no clear call; they are omitted. The entries come from a sample that favours actives as a whole. A number with no mark means an inactive call. The call rests on the fitted dose curve; in most records, active means well fitted inhibition curve with a large enough effect; inconclusive means small, poorly fitted or top-dose-only effect, or effect the other way; inactive means flat fitted curve, though single readings scatter.

experiment: qHTS screen for small molecules that inhibit ELG1-dependent DNA repair in human embryonic kidney (HEK293T) cells expressing luciferase-tagged ELG1; conditions: HEK293T ELG1-luciferase reporter, luminescence, 16 h, DNA damage induced by 5-fluorouridine; series mostly up to 46.1 µM; activity change, negative = inhibition: at the top concentration; further: nearly all actives have a fitted effect of over 55% in size
How it was run: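 Luminescence from the luciferase reporter, measured 30 min after ONE-Glo reagent at room temperature, was the read-out. Beforehand, 2,000 cells per well were exposed for 16 hr at 37 °C to 5-fluorouridine together with compound or vehicle.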
On the % scale 0 is the no-effect control and ±100 the full control effect; potency means the concentration at half of the fitted maximal effect.

Question: For `Cc1onc(-c2c(F)cccc2Cl)c1C(=O)OCC(=O)N1C(C)CCCC1C` (configuration not stated), which “activity change, negative = inhibition” value is on record?
Answer: Its value is -14.7%.

Question: Which “activity change, negative = inhibition” value does the source give for `COc1ccc(S(=O)(=O)N2CCCCC2)cc1NC(=O)c1cc([N+](=O)[O-])ccc1N1CCOCC1` here?
Answer: The value was -4.06%.

Question: For `COc1ccc2[nH]c3c(c2c1)CCN1C(=O)C(CC(=O)NCCc2ccccn2)C[C@H](C(=O)N2CCOCC2)[C@@]31C` (some centres not stated), which “activity change, negative = inhibition” value is on record?
Answer: Its value is 12.1%.

Question: For `COc1ccc(Cc2nnc(SCC(=O)N(c3ccccc3)C(C)C)n(N)c2=O)cc1`, which “activity change, negative = inhibition” value is on record?
Answer: Its value is 0.731%.

Question: For `CCCNC(=O)CSc1nc(Cc2ccccc2)nc2ccccc12`, which “activity change, negative = inhibition” value is on record?
Answer: The value was -13.7%.

Question: For `COc1ccc(CCNC(=O)CCc2cn(C)c3ccccc23)c(OC)c1`, which “activity change, negative = inhibition” value is on record?
Answer: The value was -7.21%.

Question: For `COc1ccccc1NS(=O)(=O)c1ccc(C)c(C(=O)NNC(=O)c2csc(N3CCOCC3)n2)c1`, which “activity change, negative = inhibition” value is on record?
Answer: Its value is 4.5%.

Question: For `CCn1c(SCc2ccccc2)nc2c(c1=O)SCC2`, which “activity change, negative = inhibition” value is on record?
Answer: The value was 1.33%.

Question: Which “activity change, negative = inhibition” value does the source give for `O=C(COc1ccc(S(=O)(=O)N2CCCCC2)cc1)NCc1ccccn1` here?
Answer: Its value is -4.87%.

Question: With `CN(c1ccccc1)S(=O)(=O)c1ccc(Cl)c(C(=O)OCC(N)=O)c1` as the compound, how does the “activity change, negative = inhibition” value read?
Answer: Its value is -2.61%.

Question: Which “activity change, negative = inhibition” value does the source give for `Cc1ccc(CN2CC(C(=O)NNC(=O)Cn3ccc(C(F)(F)F)n3)CC2=O)cc1` (configuration not stated) here?
Answer: The value was -0.475%.

Question: For `COC(=O)c1cc(NC(=O)c2ccco2)ccc1N1CCOCC1`, which “activity change, negative = inhibition” value is on record?
Answer: Its value is 27.5%.

Question: Which “activity change, negative = inhibition” value does the source give for `CC1=C(C(N)=O)C(c2ccc(Br)cc2)n2ncnc2N1` (configuration not stated) here?
Answer: Its value is 0%.

Question: For `Cc1nc(C(=O)Nc2ccc(Cl)cc2)sc1C1(C)CC(c2ccccc2)=NO1` (configuration not stated), which Potency is on record?
Answer: The Potency was 18.3 µM (active).

Question: Which “activity change, negative = inhibition” value does the source give for `CCN(CC(=O)Nc1cc(Cl)ccc1C)C(=O)Cn1c(=O)cnc2ccccc21` here?
Answer: Its value is -0.672%.

Question: With `COC(=O)[C@]1(C)N[C@H](CN(C)C(=O)c2ccc(C(C)(C)C)cc2)[C@@H]2C(=O)N(C)C(=O)[C@@H]21` as the compound, how does the “activity change, negative = inhibition” value read?
Answer: The value was 9.59%.

Question: Which “activity change, negative = inhibition” value does the source give for `Cc1nc(Cl)c2oc3ccccc3c2n1` here?
Answer: Its value is 2.76%.

Question: For `CCN(c1ccccc1)S(=O)(=O)c1cccc(C(=O)NCc2ccccc2CN2CCOCC2)c1`, which Potency is on record?
Answer: The Potency was 11.6 µM (active).

Question: Which “activity change, negative = inhibition” value does the source give for `COc1ccc(-c2nc(N)ncc2-c2ccc(Cl)cc2)c(O)c1` here?
Answer: Its value is -24.7%.

Question: For `NS(=O)(=O)c1ccc(CCNC(=O)CNC(=O)Cc2ccccc2)cc1`, which “activity change, negative = inhibition” value is on record?
Answer: The value was 1.47%.

Question: With `O=C(CSc1ncn[nH]1)Nc1ccc(Br)cc1Br` as the compound, how does the “activity change, negative = inhibition” value read?
Answer: The value was 18%.

Question: For `COc1ccc(NS(=O)(=O)c2ccc(N3CCOCC3)c(NC(=O)c3ccccc3Br)c2)cc1`, which “activity change, negative = inhibition” value is on record?
Answer: The value was -26.6%.

Question: For `CN(CCC(=O)Nc1cc(S(=O)(=O)N(C)C)ccc1Cl)CC(=O)Nc1ccc(F)cc1`, which “activity change, negative = inhibition” value is on record?
Answer: The value was -5.53%.

Question: With `Cc1c(C(=O)NCCN(C)C)oc2ccc(S(=O)(=O)N3CCCC3)cc12` as the compound, how does the “activity change, negative = inhibition” value read?
Answer: The value was 13.6%.

Question: For `COc1ccc(C2(c3ccc(OC)cc3)NC(=O)N(CC(=O)Nc3cc(C)on3)C2=O)cc1`, which “activity change, negative = inhibition” value is on record?
Answer: Its value is -12.7%.

Question: For `Cc1noc(C)c1C(=O)OC(C)C(=O)Nc1ccc2c(c1)OCO2` (configuration not stated), which “activity change, negative = inhibition” value is on record?
Answer: The value was 0.0047%.

Question: With `O=C1C=C(c2cccc(Cl)c2)C[C@@H](c2ccc(F)cc2)C1` as the compound, how does the “activity change, negative = inhibition” value read?
Answer: Its value is 3.63%.

Question: For `Cc1ccccc1N1CCN(C2CCCN(C(=O)c3ocnc3C)C2)CC1` (configuration not stated), which “activity change, negative = inhibition” value is on record?
Answer: The value was -1.3%.

Question: With `CC1=C[C@H]2Cc3cc(C)cc(C)c3S(=O)(=O)[C@@H]2C=C1` as the compound, how does the Potency read?
Answer: Its Potency is 16.4 µM (active).

Question: With `CCn1c(SCC(=O)Nc2ccc(C)cc2)nc2nc3c(cc2c1=O)CCCC3` as the compound, how does the Potency read?
Answer: Its Potency is 18.4 µM (active).

Question: For `c1ccc(-n2nnnc2-c2cccnc2)cc1`, which “activity change, negative = inhibition” value is on record?
Answer: The value was -4.14%.

Question: With `O=C(COC(=O)CCCN1C(=O)c2cccc3cccc(c23)C1=O)NC1CCS(=O)(=O)C1` (configuration not stated) as the compound, how does the “activity change, negative = inhibition” value read?
Answer: Its value is 16.1%.

Question: With `Cc1cccc(OCCCC(=O)Nc2ccc(S(=O)(=O)N3CCCC3)cc2)c1` as the compound, how does the Potency read?
Answer: The Potency was 18.4 µM (active).

Question: With `COc1cc([N+](=O)[O-])ccc1NC(=S)N1CCN(c2ccccn2)CC1` as the compound, how does the “activity change, negative = inhibition” value read?
Answer: The value was -8.41%.

Question: For `COc1ccc(CCNC(=O)C(=O)Nc2ccc3nc4n(c(=O)c3c2)CCCCC4)cc1OC`, which Potency is on record?
Answer: Its Potency is 20.6 µM (active).

Question: Which Potency does the source give for `Cc1ccc(C)c(N2CCN(C(=O)CCCCCn3c(=S)[nH]c4ccc(N5CCOCC5)cc4c3=O)CC2)c1` here?
Answer: Its Potency is 5.8 µM (active).

Question: With `O=C(c1cc(-c2ccc(Cl)s2)nc2ccccc12)N1CCOCC1` as the compound, how does the “activity change, negative = inhibition” value read?
Answer: Its value is -3.24%.

Question: For `CCC/C(C)=N\Nc1nc2c(c(=O)n(C)c(=O)n2C)n1C`, which “activity change, negative = inhibition” value is on record?
Answer: The value was -2.43%.

Question: For `COc1ccc2cc(S(=O)(=O)Nc3ccccn3)ccc2c1`, which “activity change, negative = inhibition” value is on record?
Answer: The value was -4.39%.

Question: For `Cc1nc2ccccc2c(=O)n1-c1ccc(F)c(NC(=O)c2cccs2)c1`, which “activity change, negative = inhibition” value is on record?
Answer: The value was -29.9%.

Question: Which Potency does the source give for `COc1ccc(-c2cc(C(=O)NCCCN3CCCC3=O)c3ccccc3n2)cc1OC` here?
Answer: The Potency was 20.6 µM (active).

Question: With `Cc1ccccc1NC(=O)NC1(C(=O)N2CCCC2)CCCCC1` as the compound, how does the “activity change, negative = inhibition” value read?
Answer: The value was -5.66%.

Question: Which “activity change, negative = inhibition” value does the source give for `CCCCOc1ccc(C(=O)NN2CCN(C)CC2)cc1` here?
Answer: The value was 17.4%.

Question: For `Cc1ccc(NC(=O)CCCNC(=O)c2ccc(Cl)cc2)cc1S(=O)(=O)N1CCOCC1`, which “activity change, negative = inhibition” value is on record?
Answer: The value was -8.87%.

Question: Which “activity change, negative = inhibition” value does the source give for `CS(=O)(=O)c1ccc2nc(NC(=O)CN3CCCCCC3)sc2c1` here?
Answer: Its value is 10.2%.

Question: For `CC1(C)CC(=O)C=C(c2cccc3c2Oc2ccccc2S3)C1`, which “activity change, negative = inhibition” value is on record?
Answer: Its value is 13%.

Question: Which “activity change, negative = inhibition” value does the source give for `COc1ccc(C(=O)N2CCCCC2C(=O)Nc2ccc(-n3nc(C)cc3C)cc2)o1` (configuration not stated) here?
Answer: Its value is -6.88%.

Question: Which “activity change, negative = inhibition” value does the source give for `CN(C)CCn1c2c(c(SCC(=O)NCc3ccccc3)nc1=O)CCC2` here?
Answer: The value was 13.9%.

Question: Which “activity change, negative = inhibition” value does the source give for `CC(=O)NCCc1ccc(S(=O)(=O)Nc2ccc(C)c(S(=O)(=O)N3CCOCC3)c2)cc1` here?
Answer: The value was 2.11%.

Question: For `CN(C)c1cc[n+](Cc2ccccc2)cc1`, which Potency is on record?
Answer: The Potency was 8.2 µM (active).

Question: Which “activity change, negative = inhibition” value does the source give for `O=C(NCC(c1cccs1)N1CCOCC1)c1cc(Cl)ccc1[N+](=O)[O-]` (configuration not stated) here?
Answer: Its value is 13.1%.

Question: Which “activity change, negative = inhibition” value does the source give for `CCOC(=O)C1CCCN(C(=O)CSc2nnc3nc(C)cc(C)n23)C1` (configuration not stated) here?
Answer: The value was 2.07%.

Question: Which “activity change, negative = inhibition” value does the source give for `O=C(NN=Cc1ccc(N2CCOCC2)cc1)c1cc2ccccc2cc1O` here?
Answer: The value was 0%.

Question: Which “activity change, negative = inhibition” value does the source give for `CCCCn1nc(C(=O)OCC(=O)Nc2sccc2C(N)=O)c2ccccc2c1=O` here?
Answer: The value was 10.7%.

Question: Which “activity change, negative = inhibition” value does the source give for `O=c1oc2ccc(C#CC3(O)CCCCC3)cc2cc1-n1cc(-c2ccsc2)nn1` here?
Answer: The value was 19.7%.

Question: Which “activity change, negative = inhibition” value does the source give for `CCOc1ccc(C(=O)Nc2ccc(S(=O)(=O)NCC3CCCO3)cc2)cc1OCC` (configuration not stated) here?
Answer: Its value is -11.3%.

Question: With `O=C(Nc1ccccc1-c1nnn(CC(=O)N2CCN(c3ccccc3)CC2)n1)c1cccs1` as the compound, how does the Potency read?
Answer: Its Potency is 23.1 µM (active).

Question: Which Potency does the source give for `O=c1ccc2c(-c3ccccc3S(=O)(=O)O)c3ccc(O)c(O)c3oc-2c1O` here?
Answer: The Potency was 35.5 µM (active).

Question: Which “activity change, negative = inhibition” value does the source give for `CCOc1ccc(NS(=O)(=O)c2ccc(Cl)c(C(=O)N(C)Cc3cccnc3)c2)cc1` here?
Answer: Its value is -12.3%.

Question: Which Potency does the source give for `COc1cc(C(=O)NCCOC(=O)c2cccc(N(C)C)c2)cc(OC)c1OC` here?
Answer: The Potency was 11.6 µM (active).

Question: For `COc1ccc(OC)c(/C(C)=N\NC(=O)c2cc3cc(Cl)ccc3n2C)c1`, which Potency is on record?
Answer: Its Potency is 16.4 µM (active).

Question: With `COc1ccc2ccccc2c1/C=N/NC(=O)c1cc(C)[nH]n1` as the compound, how does the “activity change, negative = inhibition” value read?
Answer: The value was -0.422%.
